{"source": "ChEMBL document CHEMBL3433997", "about": "“St. Jude Leishmania screening dataset” (2016)"}
{"target": "Solute carrier family 2, facilitated glucose transporter member 1 (Homo sapiens) (UniProt P11166)", "sequence (P11166 whole entry)": "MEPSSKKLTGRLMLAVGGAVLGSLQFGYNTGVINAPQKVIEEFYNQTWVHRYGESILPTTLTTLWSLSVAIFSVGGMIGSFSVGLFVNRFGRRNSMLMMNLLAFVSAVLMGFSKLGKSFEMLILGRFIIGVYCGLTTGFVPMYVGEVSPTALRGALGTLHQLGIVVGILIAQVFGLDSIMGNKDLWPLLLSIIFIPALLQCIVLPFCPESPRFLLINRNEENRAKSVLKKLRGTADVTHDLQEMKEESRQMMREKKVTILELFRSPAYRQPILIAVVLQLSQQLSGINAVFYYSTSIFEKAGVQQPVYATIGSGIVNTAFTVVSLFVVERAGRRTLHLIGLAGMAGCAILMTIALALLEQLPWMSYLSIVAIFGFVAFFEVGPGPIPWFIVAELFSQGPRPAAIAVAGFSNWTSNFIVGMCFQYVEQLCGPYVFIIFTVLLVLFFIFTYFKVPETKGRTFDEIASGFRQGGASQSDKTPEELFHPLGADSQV", "test": "ST_JUDE_LEISH: Cytotoxicity at 2uM final concentration against transgenic Leishmania Mexicana promastigotes LmGLUT1 that are glucose transport deficient and complemented with the human glucose transporter GLUT1. Activity is measured by DNA content using SYBR green in vitro", "format": "functional", "units": {"inhibition": "%"}}
{"smiles": "COc1ccc(NC(=O)/C=C/c2ccccc2Cl)cc1OCCN1CCC(O)(c2ccc(Cl)c(C(F)(F)F)c2)CC1", "inhibition": 11.2}
{"smiles": "CC(C)NCc1ccc(-c2cccc(-c3nc4ccccc4[nH]3)c2)cc1", "inhibition": 13.3}
{"smiles": "CN1CCN(CCCN(Cc2ccc(-c3cccc(CNCc4ccc5c(c4)OCO5)c3)cc2)C(=O)NCCc2ccccc2)CC1", "inhibition": 5.4}
{"smiles": "O=C(Nc1cccc(Cl)c1Cl)N[C@H]1CCN(CCCCCNC(=O)C2CC2c2ccc(Cl)c(Cl)c2)C1", "note": "(stereo partly specified)", "inhibition": 5.31}
{"smiles": "CC(C)CNCc1cccc(-c2cccc(CN(CCCN3CCN(C)CC3)C(=O)CCC3CCCC3)c2)c1", "inhibition": 4.42}
{"smiles": "O=C(Nc1cccc(OC2CCN(Cc3ccccc3)CC2)c1)c1ccc([N+](=O)[O-])cc1", "inhibition": 4.89}
{"smiles": "CCc1cccc(OCCCON2C(=N)N=C(N)NC2(C)C)c1", "inhibition": 7.55}
{"smiles": "CCc1c(CCNCCCCCCNCCc2ccc(Br)cc2)ccc(OC)c1OC", "inhibition": 36.3}
{"smiles": "CC(NCC(O)Cn1c2ccccc2c2ccccc21)c1ccccc1", "note": "(stereo unspecified)", "inhibition": 0.86}
{"smiles": "O=C(N/C(=C/c1cccc([N+](=O)[O-])c1)c1nc2ccccc2[nH]1)c1cccc(Br)c1", "inhibition": 2.64}
{"smiles": "COc1ccc(-c2cccc(NC(=O)c3ccc(F)cc3)c2)cc1CN1CCCN(C)CC1", "inhibition": 11.2}
{"smiles": "CCn1c(SCc2ccc(F)cc2)nc2sc3c(c2c1=O)CCN(C)C3", "inhibition": -1.93}
{"smiles": "CCOc1ccc(C(=O)Nc2cc(Br)c3c(c2)CNCC3)cc1C#N", "inhibition": 6.36}
{"smiles": "CCc1ccc(NC(=O)C=NNC(=N)N)cc1", "inhibition": 1.51}
{"smiles": "Clc1cc(Cl)cc(Nc2ccnc(Nc3cc(Cl)cc(Cl)c3)n2)c1", "inhibition": 4.6}
{"smiles": "COc1ccc2nccc([C@@H](O)CN3CCC(NCc4cc5ccc(Cl)cc5[nH]4)CC3)c2c1", "inhibition": 9.64}
